# This is part of a sample that, as a whole, favours compounds with a hit. Of some 79,000 tested, about 15% had one in any assay. A number with no mark means an inactive call. Calls of active or inactive are those of the source. Cut-off read from the data, not from the text of the source: active = growth inhibition above about 70%; inactive = the rest.
# What was measured:
# [1] = NCI Yeast Anticancer Drug Screen. Data for the rad52 strain (AID 147);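 note: 0% = growth of vehicle-treated control cultures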; settings: S. cerevisiae rad52 mutant growth inhibition, hits give high values
# Method in brief: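 DNA repair-defective yeast; compound exposure; growth scored against vehicle controls.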
# [2] = NCI Yeast Anticancer Drug Screen. Data for the wt1 strain (AID 149);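 note: 0% = growth of vehicle-treated wt1 cultures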; settings: S. cerevisiae wt1 strain (SPY 50644) growth inhibition, hits give high values
# Method in brief: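 Using yeast strain wt1, compound-induced growth inhibition was determined against vehicle-treated cultures.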
# [3] = NCI Yeast Anticancer Drug Screen. Data for the rad50EPP+ strain (AID 151);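 note: 0% = growth of vehicle-treated control cultures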; settings: S. cerevisiae rad50 mutant strain, hits give high values
# Method in brief: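 rad50EPP+ yeast treated with test compounds. Readout: growth vs vehicle control.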
# [4] = NCI Yeast Anticancer Drug Screen. Data for the mgt1 strain (AID 153); settings: S. cerevisiae mgt1 mutant growth inhibition, hits give high values
# Method in brief: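 Growth inhibition relative to vehicle controls was scored for the mgt1 yeast strain after compound exposure.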
# [5] = NCI Yeast Anticancer Drug Screen. Data for the rad50 strain (AID 155);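 note: 0% = growth of vehicle-only cultures of the same strain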; settings: S. cerevisiae rad50 strain growth inhibition, hits give high values
# Method in brief: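 Relative growth inhibition (compound vs vehicle) was measured in yeast with a defined repair-gene alteration.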
# [6] = NCI Yeast Anticancer Drug Screen. Data for the mec2-1 strain (AID 157); settings: S. cerevisiae mec2-1 strain, hits give high values
# Method in brief: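 Growth inhibition is read against vehicle-treated controls after compound exposure of the mec2-1 yeast strain, which is defective in DNA damage repair or cell cycle control.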
# [7] = NCI Yeast Anticancer Drug Screen. Data for the rad14 strain (AID 159);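 note: 0% = growth of vehicle-treated control cultures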; settings: S. cerevisiae rad14 strain growth inhibition, hits give high values
# Method in brief: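 Screen for anticancer potential: a yeast strain altered in DNA damage repair is grown with compound, and reduced growth is quantified against vehicle controls.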
# [8] = NCI Yeast Anticancer Drug Screen. Data for the sgs1 mgt1 strain (AID 161);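 note: 0% = growth of cultures given vehicle only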; settings: S. cerevisiae sgs1 mgt1 strain, hits give high values
# Method in brief: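 Yeast cells carrying a defined DNA-repair defect were exposed to test compounds. Growth inhibition was measured relative to vehicle-treated controls.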
# [9] = NCI Yeast Anticancer Drug Screen. Data for the CLN2oe strain (AID 163);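 note: 0% = growth of vehicle-only control cultures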; settings: S. cerevisiae CLN2oe strain, hits give high values
# Method in brief: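 Compound-treated yeast; growth vs vehicle ctrl = % inhibition. Genetically altered strain (cell-cycle control).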
# [10] = NCI Yeast Anticancer Drug Screen. Data for the cln2 rad14 strain (AID 165);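 note: 0% = growth equal to vehicle treated cultures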; settings: S. cerevisiae cln2 rad14 strain, hits give high values
# Method in brief: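 Growth inhibition, relative to vehicle-treated controls, is the read-out. The test organism is a yeast strain with defined genetic alterations, cln2 rad14.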
# [11] = NCI Yeast Anticancer Drug Screen. Data for the bub3 strain (AID 167); settings: S. cerevisiae bub3 mutant strain, hits give high values
# Method in brief: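 Screening used yeast with an engineered genetic alteration affecting cell cycle control. Compound-exposed cultures were compared with vehicle cultures, and reduced growth was taken as inhibition.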
# [12] = NCI Yeast Anticancer Drug Screen. Data for the wt2 strain (AID 169);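 note: 0% = growth of vehicle-treated yeast cultures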; settings: S. cerevisiae wt2 strain growth inhibition, hits give high values
# Method in brief: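 Compound exposure of yeast; growth compared with vehicle controls; inhibition reported.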
# [13] = NCI Yeast Anticancer Drug Screen. Data for the mlh1 strain (AID 171);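 note: 0% = growth of vehicle-treated control cultures of the same strain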; settings: S. cerevisiae mlh1 strain growth inhibition, hits give high values
# Method in brief: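 Compounds are applied to a genetically altered yeast strain, and its growth is compared with that of vehicle-treated cultures to give percent inhibition.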
# [14] = NCI Yeast Anticancer Drug Screen. Data for the sgs1 strain (AID 173);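 note: 0% = growth of vehicle-only control cultures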; settings: S. cerevisiae sgs1 mutant, hits give high values
# Method in brief: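 Compounds applied to genetically altered yeast; growth compared with vehicle-treated cultures to give % inhibition.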
# [15] = NCI Yeast Anticancer Drug Screen. Data for the mlh1 rad18 strain (AID 175); settings: S. cerevisiae mlh1 rad18 strain growth inhibition, hits give high values
# Method in brief: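 Cells of a genetically altered yeast strain, deficient in DNA damage repair, were treated with compound. Their growth was then compared with that of vehicle-treated cultures to give inhibition.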
# [16] = NCI Yeast Anticancer Drug Screen. Data for the rad18 strain (AID 177); settings: S. cerevisiae rad18 mutant growth inhibition, hits give high values
# Method in brief: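 Compounds are applied to a repair-deficient yeast strain, and growth is compared with that of vehicle-treated cultures to give percent inhibition.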
# [17] = at 5.0 µM (retest, dose inferred, filed as 0.5)
# [18] = at 50.0 µM (retest, dose inferred, filed as 5.0)
structure (smiles),measurement,setting,value
Cc1nc2ccccc2nc1NNc1ccccc1,growth inhibition,[1]; at 1.2 µM,-5%
same,growth inhibition,[1]; at 3.7 µM,-8%
same,growth inhibition,[1]; at 11.0 µM,-4%
same,growth inhibition,[1]; at 33.0 µM,4%
same,growth inhibition,[1]; at 100.0 µM,24%
same,growth inhibition,[2]; at 1.2 µM,4%
same,growth inhibition,[2]; at 3.7 µM,9%
same,growth inhibition,[2]; at 11.0 µM,14%
same,growth inhibition,[2]; at 33.0 µM,17%
same,growth inhibition,[2]; at 100.0 µM,20%
same,growth inhibition,[3]; at 1.2 µM,-9%
same,growth inhibition,[3]; at 3.7 µM,-5%
same,growth inhibition,[3]; at 11.0 µM,22%
same,growth inhibition,[3]; at 33.0 µM,65%
same,growth inhibition,[3]; at 100.0 µM,84% (active)
same,growth inhibition,[4]; at 1.2 µM,4%
same,growth inhibition,[4]; at 3.7 µM,3%
same,growth inhibition,[4]; at 11.0 µM,3%
same,growth inhibition,[4]; at 33.0 µM,-13%
same,growth inhibition,[4]; at 100.0 µM,26%
same,growth inhibition,[5]; at 1.2 µM,-6%
same,growth inhibition,[5]; at 3.7 µM,-12%
same,growth inhibition,[5]; [17],17%
same,growth inhibition,[5]; at 11.0 µM,9%
same,growth inhibition,[5]; at 33.0 µM,46%
same,growth inhibition,[5]; [18],34%
same,growth inhibition,[5]; at 50.0 µM,81.3% (active)
same,growth inhibition,[5]; at 100.0 µM,60%
same,growth inhibition,[6]; at 1.2 µM,-2%
same,growth inhibition,[6]; at 3.7 µM,0%
same,growth inhibition,[6]; [17],-7%
same,growth inhibition,[6]; at 11.0 µM,9%
same,growth inhibition,[6]; at 33.0 µM,11%
same,growth inhibition,[6]; [18],39%
same,growth inhibition,[6]; at 50.0 µM,41.6%
same,growth inhibition,[6]; at 100.0 µM,22%
same,growth inhibition,[7]; at 1.2 µM,-3%
same,growth inhibition,[7]; at 3.7 µM,-7%
same,growth inhibition,[7]; at 11.0 µM,0%
same,growth inhibition,[7]; at 33.0 µM,7%
same,growth inhibition,[7]; at 100.0 µM,38%
same,growth inhibition,[8]; [17],13%
same,growth inhibition,[8]; [18],32%
same,growth inhibition,[8]; at 50.0 µM,36%
same,growth inhibition,[9]; at 1.2 µM,-7%
same,growth inhibition,[9]; at 3.7 µM,-2%
same,growth inhibition,[9]; at 11.0 µM,10%
same,growth inhibition,[9]; at 33.0 µM,18%
same,growth inhibition,[9]; at 100.0 µM,18%
same,growth inhibition,[10]; [17],79% (active)
same,growth inhibition,[10]; [18],48%
same,growth inhibition,[10]; at 50.0 µM,-11.8%
same,growth inhibition,[11]; at 1.2 µM,6%
same,growth inhibition,[11]; at 3.7 µM,9%
same,growth inhibition,[11]; [17],38%
same,growth inhibition,[11]; at 11.0 µM,28%
same,growth inhibition,[11]; at 33.0 µM,51%
same,growth inhibition,[11]; [18],44%
same,growth inhibition,[11]; at 50.0 µM,74% (active)
same,growth inhibition,[11]; at 100.0 µM,63%
same,growth inhibition,[12]; at 1.2 µM,3%
same,growth inhibition,[12]; at 3.7 µM,5%
same,growth inhibition,[12]; at 11.0 µM,14%
same,growth inhibition,[12]; at 33.0 µM,23%
same,growth inhibition,[12]; at 100.0 µM,22%
same,growth inhibition,[13]; at 1.2 µM,1%
same,growth inhibition,[13]; at 3.7 µM,-4%
same,growth inhibition,[13]; at 11.0 µM,7%
same,growth inhibition,[13]; at 33.0 µM,30%
same,growth inhibition,[13]; at 100.0 µM,41%
same,growth inhibition,[14]; at 1.2 µM,1%
same,growth inhibition,[14]; at 3.7 µM,1%
same,growth inhibition,[14]; at 11.0 µM,8%
same,growth inhibition,[14]; at 33.0 µM,16%
same,growth inhibition,[14]; at 100.0 µM,24%
same,growth inhibition,[15]; [17],-8%
same,growth inhibition,[15]; [18],28%
same,growth inhibition,[15]; at 50.0 µM,56.6%
same,growth inhibition,[16]; at 1.2 µM,-3%
same,growth inhibition,[16]; at 3.7 µM,-2%
same,growth inhibition,[16]; at 11.0 µM,-5%
same,growth inhibition,[16]; at 33.0 µM,30%
same,growth inhibition,[16]; at 100.0 µM,58%

# Reference: PubChem BioAssay (NCI)
